In PubChem BioAssay AID1159580 (chemical genetic matrix, 2015):
Values joined by “and” are separate entries in the source; they are usually repeats but may differ in a detail not shown here. Equal values may be shown once. The whole screen tested about 5,500 compounds, of which about 2,000 (36%) were called active. Inconclusive results (about 18%) are left out. No stated cut-off is given here; in the data, active means normalized growth mostly below about 0.91 (no sharp cut-off); inconclusive means no clear call, values can overlap the other calls; inactive means mostly above about 0.92. This is one part of the list.

Test: chemical genetic growth profiling, strain panel (AID 1159580);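 further: tested at 20 µM; growth read once vehicle control cultures reached saturation at 30 °C; 1 = growth at the plate median or of vehicle wells; lower values mean less growth of the strain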
Details: S. cerevisiae deletion strains, growth OD

Measured: normalized growth

CNC1(C)C2CCC(C2)C1(C)C (stereo unspecified)
inactive: locus YAL013W, strain DEP1, hits give low values 0.982 | locus YAL021C, strain ccr4, hits give low values 0.97 | locus YAL026C, strain drs2, hits give low values 1 | locus YAL030W, strain snc1, hits give low values 1 | locus YAL040C, strain CLN3, hits give low values 1 | locus YBL061C, strain skt5, hits give low values 0.998 | locus YBR009C, strain hhf1, hits give low values 0.993 | locus YBR021W, strain FUR4, hits give low values 1.03 | locus YBR023C, strain chs3, hits give low values 0.981 | locus YBR171W, strain sec66, hits give low values 0.986 | locus YBR229C, strain ROT2, hits give low values 0.961 | locus YBR231C, strain swc5, hits give low values 0.982 | locus YBR279W, strain paf1, hits give low values 0.986 | locus YCL011C, strain gbp2, hits give low values 0.996 | locus YCL016C, strain dcc1, hits give low values 0.977 | locus YCL029C, strain bik1, hits give low values 0.991 | locus YCL061C, strain MRC1 (second series), hits give low values 0.999 | locus YCL061C, strain MRC1, hits give low values 0.989 | locus YCL069W, strain vba3, hits give low values 0.997 | locus YCR088W, strain abp1, hits give low values 0.994 | locus YDL005C, strain med2, hits give low values 0.992 | locus YDL035C, strain GPR1, hits give low values 0.993 | locus YDL040C, strain nat1, hits give low values 0.997 | locus YDL074C, strain BRE1, hits give low values 0.957 | locus YDL101C, strain DUN1, hits give low values 0.969 | locus YDL134C, strain PPH21, hits give low values 0.989 | locus YDL185W, strain tfp1, hits give low values 0.968 | locus YDL192W, strain arf1, hits give low values 0.996 | locus YDR001C, strain nth1, hits give low values 0.996 | locus YDR069C, strain doa4, hits give low values 1.02 | locus YDR101C, strain arx1, hits give low values 1.01 | locus YDR137W, strain rgp1, hits give low values 0.987 | locus YDR150W, strain NUM1, hits give low values 0.977 | locus YDR159W, strain sac3, hits give low values 0.994 | locus YDR162C, strain NBP2, hits give low values 0.913 | locus YDR195W, strain ref2 1 | locus YDR297W, strain sur2, hits give low values 0.993 | locus YDR318W, strain mcm21, hits give low values 1.03 | locus YDR334W, strain swr1, hits give low values 1 | locus YDR335W, strain msn5, hits give low values 0.999 | locus YDR363W, strain ESC2, hits give low values 0.993 | locus YDR388W, hits give low values 1.01 | locus YDR392W, strain spt3, hits give low values 0.93 | locus YDR502C, strain sam2, hits give low values 0.984 | locus YEL003W, strain gim4, hits give low values 1 | locus YEL037C, strain rad23, hits give low values 0.995 | locus YEL061C, strain CIN8 (second series), hits give low values 1 | locus YEL061C, strain CIN8, hits give low values 0.982 | locus YER002W, strain NOP16, hits give low values 1 | locus YER015W, strain faa2, hits give low values 1 | locus YER016W, strain bim1, hits give low values 0.997 | locus YER110C, hits give low values 0.993 | locus YER111C, strain swi4, hits give low values 1 | locus YER155C, strain BEM2 (second series), hits give low values 0.995 | locus YER155C, strain BEM2, hits give low values 0.987 | locus YER167W, strain BCK2, hits give low values 1 | locus YFR010W, strain ubp6, hits give low values 0.993 | locus YGL078C, strain dbp3, hits give low values 0.992 | locus YGL086W, strain mad1, hits give low values 1.01 | locus YGL167C, strain pmr1, hits give low values 0.993 | locus YGL173C, strain kem1, hits give low values 0.995 | locus YGL227W, strain vid30, hits give low values 0.987 | locus YGL240W, strain doc1, hits give low values 0.985 | locus YGL248W, strain PDE1, hits give low values 0.982 | locus YGL253W, strain hxk2, hits give low values 1 | locus YGR078C, strain PAC10, hits give low values 0.978 | locus YGR135W, strain pre9, hits give low values 0.96 | locus YGR229C, strain SMI1, hits give low values 0.987 | locus YGR252W, strain gcn5, hits give low values 1.08 | locus YHR013C, strain ard1, hits give low values 0.982 | locus YHR027C, strain rpn1, hits give low values 0.999 | locus YHR030C, strain SLT2, hits give low values 0.996 and 0.974 | locus YHR079C, strain IRE1 (second series), hits give low values 0.998 | locus YHR079C, strain IRE1, hits give low values 0.941 | locus YHR094C, strain hxt1, hits give low values 0.999 | locus YHR129C, strain ARP1, hits give low values 0.99 | locus YHR142W, strain chs7, hits give low values 0.974 | locus YHR200W, strain rpn10, hits give low values 1 | locus YIL066C, strain RNR3, hits give low values 0.989 | locus YIL073C, strain SPO22, hits give low values 1.04 | locus YIL125W, strain kgd1, hits give low values 0.989 | locus YIR030C, strain dcg1, hits give low values 0.991 | locus YJL092W, strain hpr5, hits give low values 0.991 | locus YJL095W, strain BCK1 (second series), hits give low values 0.996 | locus YJL095W, strain BCK1, hits give low values 0.996 and 0.958 | locus YJL115W, strain asf1, hits give low values 0.993 | locus YJL129C, strain trk1, hits give low values 0.976 | locus YJL134W, strain LCB3, hits give low values 0.988 | locus YJL154C, strain vps35, hits give low values 0.994 | locus YJL164C, strain tpk1, hits give low values 0.985 | locus YJL166W, strain qcr8, hits give low values 0.991 | locus YJL168C, strain set2, hits give low values 0.993 | locus YJL187C, strain SWE1 (second series), hits give low values 0.967 | locus YJL187C, strain SWE1, hits give low values 0.995 | locus YJR043C, strain POL32, hits give low values 1.02 | locus YJR066W, strain TOR1, hits give low values 0.981
